This note sets out measurements from PubChem BioAssay.

Active and inactive are the calls of the source. Unless noted, the rule behind the calls is not given here.

For assay [1], the system named is Wnt5a (protein binding on small-molecule microarray). The assay can be described thus: small molecules binding Wnt5a protein – biophysical, small-molecule microarray, 635/667 nm fluorescence, primary screen (AID 1142).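 Note: fluorescence read at 667 nm with signal to noise per printed feature.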 The conditions noted are these: 635 nm fluorescence, higher = more signal.
Assay [2] can be described thus: ATP-based viability of Huh7 replicon cells – cell-based, CellTiter-Glo luminescence, basal, 48 h, cytotoxicity control for HCV replication inhibitor project, primary screen (AID 1143).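 Note: Huh7 hepatoma cells carrying a hepatitis C replication reporter with no stimulus; test concentration not given here.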 To be noted: higher = more signal, called active from +8 up or from −8 down.
The nature of assay [3]: Pseudomonas biofilm growth suppression – PAO1 strain, BacTiter-Glo luminescence, LB-PBS, primary screen (AID 1144). To be noted: P. aeruginosa PAO1 biofilm, 12 h, higher = more signal.
Assay [4] can be described thus: basal CRE-LacZ reporter activity in PC12 – cell-based, unstimulated, primary screen (AID 1145). To be noted: no forskolin, luminescence, 4.5 h, higher = more signal, called active from +8 up or from −8 down.
A short description of assay [5]: forskolin-driven CRE-LacZ activity in PC12 – cell-based, CRE-LacZ reporter, forskolin-stimulated, primary screen (AID 1146).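 Note: PC12 cells with 6xCRE LacZ reporter stimulated by forskolin 10 µM; beta-galactosidase reporter signal reflecting CREB driven transcription.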 To be noted: luminescence, 4.5 h, higher = more signal, called active from +8 up or from −8 down.
For assay [6], the target named is Streptavidin (Streptomyces avidinii) (UniProt P22629). The assay can be described thus: compounds binding control protein streptavidin – biophysical, small-molecule microarray, 635/667 nm fluorescence, artefact control for SMM compound annotation, primary screen (AID 1147).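 Note: signal reflects streptavidin binding to arrayed compounds as a control protein.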 To be noted: higher = more signal.
Streptavidin (Streptomyces avidinii), sequence (P22629 whole entry, looked up): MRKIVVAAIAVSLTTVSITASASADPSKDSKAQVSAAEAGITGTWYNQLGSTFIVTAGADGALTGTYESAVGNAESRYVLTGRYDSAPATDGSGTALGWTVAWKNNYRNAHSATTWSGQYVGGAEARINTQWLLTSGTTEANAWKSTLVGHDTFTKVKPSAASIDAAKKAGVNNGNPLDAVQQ
A short description of assay [7]: probe aInhba binding on compound microarray – biochemical, small-molecule microarray, 635/667 nm fluorescence, primary screen (AID 1148).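 Note: score merges 667nm spot fluorescence with signal-to-noise for antibody binding to printed compounds.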 To be noted: higher = more signal.
For assay [8], the target named is Torsin-1A (Homo sapiens) (UniProt O14656). The assay can be described thus: TOR1A wild-type binding on microarray – cell lysate, small-molecule microarray, lysate, 635/667 nm, primary screen (AID 1149). To be noted: COS7 hTOR1A-WT lysate, 635 nm fluorescence, higher = more signal.
Torsin-1A (Homo sapiens), sequence (O14656 whole entry, looked up): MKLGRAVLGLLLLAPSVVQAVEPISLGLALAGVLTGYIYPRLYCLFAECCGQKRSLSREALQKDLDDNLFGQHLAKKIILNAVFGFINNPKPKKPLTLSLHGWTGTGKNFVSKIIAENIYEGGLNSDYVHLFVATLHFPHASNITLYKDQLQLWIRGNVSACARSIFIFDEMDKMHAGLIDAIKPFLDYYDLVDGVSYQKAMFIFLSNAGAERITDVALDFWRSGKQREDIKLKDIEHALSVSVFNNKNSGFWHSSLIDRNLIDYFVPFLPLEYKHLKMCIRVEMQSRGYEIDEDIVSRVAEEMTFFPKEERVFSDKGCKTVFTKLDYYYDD
Assay [9] has the same target. The assay can be described thus: torsin A mutant lysate binding on microarrays – cell lysate, small-molecule microarray, COS7 lysate, 635/667 nm fluorescence, primary screen (AID 1150).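 Note: score pools 667 nm emission and signal to noise measuring lysate protein binding.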 The conditions noted are these: COS7 hTOR1A mutant lysate, 635 nm fluorescence, higher = more signal.
Assay [10] relates to Sonic hedgehog protein (Shh). The assay can be described thus: Sonic hedgehog microarray binding compounds – biochemical, small-molecule microarray, 635/667 nm fluorescence, primary screen (AID 1151).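 Note: Shh protein binding to compounds spotted on small-molecule microarray slides; score combines spot fluorescence intensity with signal-to-noise across triplicate slides.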 To be noted: 635 nm fluorescence, higher = more signal.

For `O=C1[C@H]2[C@H]3[C@H](O)[C@H](O)CC(=NOC[C@@H](O)COCc4ccco4)[C@H]3CC[C@H]2C(=O)N1c1ccc(F)cc1F`, the composite z-score in assay [1] was -0.459; in assay [6], -1.07; in assay [7], -0.103; in assay [8], 2.05; in [9], 1.84; in assay [10] it was 0.717. Also, the z-score in [2] is -2.57 (inactive); in [3], -1.34 (inactive); in [4], 0.699 (inactive); in assay [5], -0.455 (inactive).
For `CCCCC#C[C@@H]1C=C[C@H](OC(C)=O)[C@@H](COC(C)=O)O1`, the composite z-score in assay [1] is 0.03; in assay [6], 0.202; in [7] it was -0.154; in assay [8], 0.568; in assay [9], 0.234; in [10], 0.437. The z-score was -4.37 (inactive) in assay [2], 0.713 (inactive) in assay [3], -0.976 (inactive) in assay [4] and 2.86 (inactive) in assay [5].
`CCOC(=O)[C@H](CC(C)C)NC(=O)CCC1CC(OC(=O)NCc2cccc3ccccc23)CC2(CCCC(COC(=O)NCc3ccncc3)O2)O1` (stereo not given in full): the composite z-score in assay [1] was -0.0656; in assay [6], 0.629; in [7], 0.0074; in assay [8], 0.126; in assay [9] it was 0.565; in assay [10], 1.25. Besides, the z-score in assay [2] was -0.905 (inactive); in [3], -0.243 (inactive); in assay [4], 0.562 (inactive); in assay [5] it was 0.633 (inactive).
Consider `COC(=O)CC=C[C@@H](C)[C@@H](C=NO[C@@H](C)c1cc(-c2c(C)cc(C)cc2C)no1)NS(=O)(=O)c1ccc(C)cc1`, for which the composite z-score in [1] was -0.475; in assay [6], -0.195; in [7] it was -0.261; in [8] it was -1.05; in [9], -1.32; in assay [10], -1.63. For the same molecule, the z-score is -2.83 (inactive) in assay [2], 0.054 (inactive) in assay [3], 4.2 (inactive) in [4] and 0.0267 (inactive) in [5].
Regarding `CCOC(=O)[C@H](Cc1ccccc1)NC(=O)CCC1CC(OC(=O)NCCc2ccc(F)cc2)CC2(CCCC(COC(=O)NCC3CCCCC3)O2)O1` (stereo not given in full), the composite z-score turned out to be 0.0457 in assay [1]; 0.644 in assay [6]; 0.0074 in [7]; 0.846 in assay [8]; 0.438 in [9]; 1.23 in [10]. For the same molecule, the z-score in [2] is -0.224 (inactive); in assay [3], -1.12 (inactive); in assay [4], 0.29 (inactive); in assay [5], 0.624 (inactive).
In the case of `C[C@@H]1NC(=O)[C@@H](C)COC(=O)[C@H](C)NC(=O)[C@@H](C)COC1=O`, the composite z-score was 0.192 in assay [1]; -0.335 in assay [6]; -0.0791 in [7]; 0.179 in assay [8]; -0.231 in assay [9]; 0.234 in assay [10]. Moreover, the z-score in assay [2] was -3.21 (inactive); in [3], -0.906 (inactive); in assay [4] it was 0.427 (inactive); in assay [5], -0.105 (inactive).
Turning to `CC(C)(C)N1C(=O)[C@H]2[C@H]3[C@H](O)[C@H](O)CC(=NO[C@@H]4O[C@H](CO)[C@@H](O)[C@H](O)[C@H]4O)[C@H]3CC[C@H]2C1=O`, the composite z-score was 0.0479 in [1]; -0.132 in assay [6]; 0.179 in assay [7]; 0.462 in assay [8]; 0.0791 in assay [9]; 0.345 in [10]. Besides, the z-score in [2] was -2.05 (inactive); in [3], 0.745 (inactive); in assay [4] it was -0.656 (inactive); in assay [5], -0.0093 (inactive).
As to `CCOC(=O)[C@H](Cc1ccccc1)NC(=O)CCC1CC(OC(=O)NCCc2ccc(F)cc2)CC2(CCCC(COC(=O)NCCc3ccc(Cl)cc3)O2)O1` (stereo not given in full), the composite z-score in assay [1] was 0.108; in assay [6], 0.391; in [7] it was -0.0494; in assay [8], 0.371; in [9], 0.837; in assay [10], 0.726. Further, the z-score in assay [2] was -0.0147 (inactive); in assay [3], -0.288 (inactive); in assay [4] it was -0.526 (inactive); in assay [5], 0.483 (inactive).
As to `CCOC(=O)[C@H](CC(C)C)NC(=O)CCC1CC(OC(=O)NCCc2ccc(F)cc2)CC2(CCCC(COC(=O)NCCc3ccc(Cl)cc3)O2)O1` (stereo not given in full), the composite z-score in [1] was 0.555; in [6], 0.645; in [7] it was -0.125; in assay [8], 0.601; in assay [9], 0.385; in [10] it was 1.62. Further, the z-score in assay [2] is -1.54 (inactive); in assay [3] it was -0.204 (inactive); in assay [4], 1.75 (inactive); in assay [5], 0.214 (inactive).
`COCCNC(=O)OCC1CCCC2(CC(OC(=O)NCc3ccc4c(c3)OCO4)CC(CCC(=O)N[C@@H](C)C(=O)OC)O2)O1` (stereo not given in full): the composite z-score in assay [1] is -0.0558; in assay [6] it was 0.303; in assay [7] it was -0.205; in [8], 0.308; in assay [9], 0.551; in assay [10] it was 1.5. Moreover, the z-score in assay [2] is -0.773 (inactive); in assay [3] it was -0.0785 (inactive); in assay [4], -0.0755 (inactive); in assay [5] it was 0.468 (inactive).
`CC(C)=CCCC(C)=CCON=C1C[C@@H](O)[C@@H](O)[C@@H]2[C@@H]3C(=O)N(Cc4ccccc4)C(=O)[C@@H]3CC[C@H]12`: the composite z-score in assay [1] is -0.0617; in assay [6], 0.0609; in assay [7] it was -0.0736; in [8], 0.23; in assay [9] it was 0.0793; in [10], 0.993. The z-score is -3.4 (inactive) in assay [2], -0.302 (inactive) in [3], -0.293 (inactive) in [4] and -0.96 (inactive) in assay [5].
Regarding `COc1cccc([C@H]2Oc3ccc(OC)cc3C(=NOC[C@@H](O)[C@H]3O[C@@H]4OC(C)(C)O[C@@H]4[C@H]3O)[C@@H]2O)c1`, the composite z-score in assay [1] is 0.205; in [6] it was -0.311; in assay [7], -0.105; in [8], 0.0929; in [9] it was 0.339; in [10] it was 0.303. Besides, the z-score in assay [2] is -2.83 (inactive); in assay [3], 1.12 (inactive); in assay [4], 2.02 (inactive); in assay [5], 0.0487 (inactive).
`COC(=O)CC=C[C@@H](C)[C@@H](C=NO[C@@H](C)c1cn([C@H](CO)Cc2ccccc2)nn1)OC`: the composite z-score in [1] was -0.251; in assay [6], 0.303; in [7] it was -0.128; in assay [8] it was 0.652; in assay [9], 0.278; in assay [10] it was 0.469. In addition, the z-score was -0.323 (inactive) in [2], -0.54 (inactive) in assay [3], 0.597 (inactive) in assay [4] and 0.0826 (inactive) in assay [5].
For `CON=C[C@@H](C)[C@H](OCc1ccccc1)C(C)C`, the composite z-score was 0.103 in assay [1]; -0.0087 in assay [6]; -0.0963 in [7]; 0.537 in assay [8]; -0.253 in assay [9]; 0.224 in assay [10]. For the same molecule, the z-score in assay [2] is -1.83 (inactive); in [3], -1.54 (inactive); in assay [4], 0.987 (inactive); in [5] it was -0.278 (inactive).
